Here are results for nine compounds from PubChem BioAssay (NCI).

A short description of experiment [1]: NCI Yeast Anticancer Drug Screen. Data for the rad50 strain (AID 155).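 Also: 0% = growth of vehicle-only cultures of the same strain.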 The following applies: S. cerevisiae rad50 strain growth inhibition, active compounds read high. The method in brief:
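Cells are treated with compound, grown, and their growth is then scored against vehicle-only cultures of the same repair-deficient yeast strain.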

Experiment [2] is described as follows: NCI Yeast Anticancer Drug Screen. Data for the mec2-1 strain (AID 157). Conditions: S. cerevisiae mec2-1 strain, active compounds read high. The method in brief: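 Each compound was tested on mec2-1 yeast, a strain altered in DNA damage repair or cell cycle control. Growth inhibition is reported relative to vehicle.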
Experiment [3] can be described thus: NCI Yeast Anticancer Drug Screen. Data for the sgs1 mgt1 strain (AID 161).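 Also: 0% = growth of cultures given vehicle only.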 Conditions: S. cerevisiae sgs1 mgt1 strain, active compounds read high. The method in brief:
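Mutant yeast exposed to compound; growth scored against vehicle-only wells.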

A short description of experiment [4]: NCI Yeast Anticancer Drug Screen. Data for the cln2 rad14 strain (AID 165).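 Also: 0% = growth equal to vehicle treated cultures.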 Conditions: S. cerevisiae cln2 rad14 strain, active compounds read high. The method in brief:
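Test compounds were added to cln2 rad14 yeast cultures; inhibition of growth was then determined by comparison with vehicle treatment.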

Experiment [5] is described as follows: NCI Yeast Anticancer Drug Screen. Data for the bub3 strain (AID 167). Conditions: S. cerevisiae bub3 mutant strain, active compounds read high. The method in brief: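 Part of a panel of yeast mutants defective in DNA damage repair or cell cycle regulation. Each strain is grown with compound, and inhibition is calculated relative to solvent-treated cultures.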
Experiment [6] in a line: NCI Yeast Anticancer Drug Screen. Data for the mlh1 rad18 strain (AID 175). The following applies: S. cerevisiae mlh1 rad18 strain growth inhibition, active compounds read high. The method in brief: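 Inhibition values reflect reduced growth of mutant yeast versus vehicle-treated controls following compound exposure; the mutations affect DNA damage repair.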
The mark [7] stands for this setting: at 5.0 µM (retest, dose inferred, filed as 0.5).
Setting [8] is: at 50.0 µM (retest, dose inferred, filed as 5.0).

Compounds without any hit were thinned out: in the full panel of roughly 79,000, 15% have a hit. Unmarked numbers belong to inactive results. The source made the active and inactive calls. Rule as the data show it: active = growth inhibition above about 70%; inactive = the rest.

On to `O=C1C(=O)C(Br)(Br)C(Br)=C1Br`, for which the growth inhibition in experiment [1] (setting [7]) is -2%; in experiment [1] (setting [8]), 4%; in experiment [1] (at 50.0 µM) it was 88.5% (active); in experiment [2] (setting [7]) it was 1%; in experiment [2] (setting [8]) it was 21%; in experiment [2] (at 50.0 µM), 88.2% (active). In addition, the growth inhibition is -4% in experiment [3] (setting [7]); 5% in experiment [3] (setting [8]); 95% (active) in experiment [3] (at 50.0 µM); -1% in experiment [4] (setting [7]); -2% in experiment [4] (setting [8]); 90.5% (active) in experiment [4] (at 50.0 µM). Besides, the growth inhibition in experiment [5] (setting [7]) was -4%; in experiment [5] (setting [8]), -1%; in experiment [5] (at 50.0 µM), 93.5% (active); in experiment [6] (setting [7]), -4%; in experiment [6] (setting [8]), -4%; in experiment [6] (at 50.0 µM) it was 96.8% (active).
As to `O=C(O)C(CSC(c1ccccc1)c1ccccc1)NC(=O)C(c1ccccc1)c1ccccc1` (configuration not stated), the growth inhibition in experiment [1] (setting [7]) was 6%; in experiment [1] (setting [8]), 86% (active); in experiment [1] (at 50.0 µM), 52.5%; in experiment [2] (setting [7]), 11%; in experiment [2] (setting [8]), 89% (active); in experiment [2] (at 50.0 µM) it was 83.3% (active). Besides, the growth inhibition in experiment [3] (setting [7]) is 11%; in experiment [3] (setting [8]), 86% (active); in experiment [3] (at 50.0 µM) it was 69.8%; in experiment [4] (setting [7]), 15%; in experiment [4] (setting [8]), 84% (active); in experiment [4] (at 50.0 µM) it was 96.2% (active). Moreover, the growth inhibition in experiment [5] (setting [7]) was 8%; in experiment [5] (setting [8]) it was 64%; in experiment [5] (at 50.0 µM) it was 85.7% (active); in experiment [6] (setting [7]), 9%; in experiment [6] (setting [8]) it was 88% (active); in experiment [6] (at 50.0 µM), 97.1% (active).
For `COc1ccc(P2(=S)Oc3ccc(C(c4ccccc4)(c4ccccc4)c4ccccc4)cc3O2)cc1` (configuration not stated), the growth inhibition was 36% in experiment [1] (setting [7]); 96% (active) in experiment [1] (setting [8]); 38.6% in experiment [1] (at 50.0 µM); 11% in experiment [2] (setting [7]); 98% (active) in experiment [2] (setting [8]); 64.3% in experiment [2] (at 50.0 µM). The growth inhibition in experiment [3] (setting [7]) was 34%; in experiment [3] (setting [8]) it was 96% (active); in experiment [3] (at 50.0 µM) it was 54.7%; in experiment [4] (setting [7]), 24%; in experiment [4] (setting [8]), 98% (active); in experiment [4] (at 50.0 µM), 63.2%. Further, the growth inhibition is 7% in experiment [5] (setting [7]); 98% (active) in experiment [5] (setting [8]); 48.9% in experiment [5] (at 50.0 µM); 34% in experiment [6] (setting [7]); 98% (active) in experiment [6] (setting [8]); 58.1% in experiment [6] (at 50.0 µM).
As to `CCOP(=O)(OCC)/C(C#N)=C/c1cccc(F)c1`, the growth inhibition in experiment [1] (setting [7]) is -9%; in experiment [1] (setting [8]), 45%; in experiment [1] (at 50.0 µM), 73.8% (active); in experiment [2] (setting [7]) it was -11%; in experiment [2] (setting [8]), 23%; in experiment [2] (at 50.0 µM) it was 59.3%. Further, the growth inhibition is -2% in experiment [3] (setting [7]); 36% in experiment [3] (setting [8]); 64.8% in experiment [3] (at 50.0 µM); 17% in experiment [4] (setting [7]); 33% in experiment [4] (setting [8]); 25.4% in experiment [4] (at 50.0 µM). Besides, the growth inhibition in experiment [5] (setting [7]) was -12%; in experiment [5] (setting [8]), 56%; in experiment [5] (at 50.0 µM) it was 51.1%; in experiment [6] (setting [7]) it was -1%; in experiment [6] (setting [8]), 69%; in experiment [6] (at 50.0 µM), 68.9%.
For the compound `Cc1cc(OC(=O)N(CCCl)CCCl)c(C(C)C)cc1N=O`, the growth inhibition in experiment [1] (setting [7]) is 19%; in experiment [1] (setting [8]) it was 91% (active); in experiment [1] (at 50.0 µM), 97.3% (active); in experiment [2] (setting [7]), 20%; in experiment [2] (setting [8]), 97% (active); in experiment [2] (at 50.0 µM), 97.5% (active). The growth inhibition is 17% in experiment [3] (setting [7]); 96% (active) in experiment [3] (setting [8]); 78.5% (active) in experiment [3] (at 50.0 µM); 10% in experiment [4] (setting [7]); 92% (active) in experiment [4] (setting [8]); 97.2% (active) in experiment [4] (at 50.0 µM). Also, the growth inhibition in experiment [5] (setting [7]) was 1%; in experiment [5] (setting [8]), 94% (active); in experiment [5] (at 50.0 µM) it was 18.8%; in experiment [6] (setting [7]), 33%; in experiment [6] (setting [8]), 97% (active); in experiment [6] (at 50.0 µM), 97.7% (active).
For `O=C1CCC(=O)N1SC(Cl)(Cl)Cl`, the growth inhibition in experiment [1] (setting [7]) was 21%; in experiment [1] (setting [8]), 26%; in experiment [1] (at 50.0 µM), 99.7% (active); in experiment [2] (setting [7]), 20%; in experiment [2] (setting [8]) it was 4%; in experiment [2] (at 50.0 µM), 99.7% (active). For the same compound, the growth inhibition in experiment [3] (setting [7]) is 7%; in experiment [3] (setting [8]), 6%; in experiment [3] (at 50.0 µM) it was 99.7% (active); in experiment [4] (setting [7]) it was -11%; in experiment [4] (setting [8]), -13%; in experiment [4] (at 50.0 µM) it was 99% (active). Further, the growth inhibition in experiment [5] (setting [7]) was -12%; in experiment [5] (setting [8]), 2%; in experiment [5] (at 50.0 µM), 99.5% (active); in experiment [6] (setting [7]) it was 2%; in experiment [6] (setting [8]), 18%; in experiment [6] (at 50.0 µM), 99.5% (active).
For the compound `COc1ccc(/C=C\[N+](=O)[O-])cc1OC`, the growth inhibition in experiment [1] (setting [7]) was 47%; in experiment [1] (setting [8]), 97% (active); in experiment [1] (at 50.0 µM) it was 99.4% (active); in experiment [2] (setting [7]) it was 27%; in experiment [2] (setting [8]), 99% (active); in experiment [2] (at 50.0 µM), 99.7% (active). Also, the growth inhibition is 25% in experiment [3] (setting [7]); 99% (active) in experiment [3] (setting [8]); 99.7% (active) in experiment [3] (at 50.0 µM); 12% in experiment [4] (setting [7]); 99% (active) in experiment [4] (setting [8]); 99% (active) in experiment [4] (at 50.0 µM). Also, the growth inhibition in experiment [5] (setting [7]) is 14%; in experiment [5] (setting [8]), 99% (active); in experiment [5] (at 50.0 µM) it was 99.3% (active); in experiment [6] (setting [7]), 28%; in experiment [6] (setting [8]), 99% (active); in experiment [6] (at 50.0 µM), 99.5% (active).
With `CCOc1ccc(CCNC)c2c1ccc1ccc(OC)c(O)c12`, the growth inhibition in experiment [1] (setting [7]) is -1%; in experiment [1] (setting [8]), 97% (active); in experiment [1] (at 50.0 µM), 97.3% (active); in experiment [2] (setting [7]) it was -5%; in experiment [2] (setting [8]), 98% (active); in experiment [2] (at 50.0 µM), 99% (active). Also, the growth inhibition is -3% in experiment [3] (setting [7]); 98% (active) in experiment [3] (setting [8]); 98.1% (active) in experiment [3] (at 50.0 µM); 5% in experiment [4] (setting [7]); 98% (active) in experiment [4] (setting [8]); 92.2% (active) in experiment [4] (at 50.0 µM). In addition, the growth inhibition was -4% in experiment [5] (setting [7]); 98% (active) in experiment [5] (setting [8]); 97.8% (active) in experiment [5] (at 50.0 µM); 6% in experiment [6] (setting [7]); 96% (active) in experiment [6] (setting [8]); 98% (active) in experiment [6] (at 50.0 µM).
Take `O=[N+]([O-])c1c[c]([Hg][Cl])c(O)[c]([Hg][Cl])c1`: the growth inhibition was 44% in experiment [1] (setting [7]); 99% (active) in experiment [1] (setting [8]); 88.7% (active) in experiment [1] (at 50.0 µM); 52% in experiment [2] (setting [7]); 99% (active) in experiment [2] (setting [8]); 92.4% (active) in experiment [2] (at 50.0 µM). Moreover, the growth inhibition in experiment [3] (setting [7]) was 100% (active); in experiment [3] (setting [8]), 78% (active); in experiment [3] (at 50.0 µM) it was 92.4% (active); in experiment [4] (setting [7]) it was 94% (active); in experiment [4] (setting [8]), 97% (active); in experiment [4] (at 50.0 µM) it was 91% (active). For the same compound, the growth inhibition was 99% (active) in experiment [5] (setting [7]); 91% (active) in experiment [5] (setting [8]); 90.1% (active) in experiment [5] (at 50.0 µM); 41% in experiment [6] (setting [7]); 99% (active) in experiment [6] (setting [8]); 89.2% (active) in experiment [6] (at 50.0 µM).
